Source: PubChem BioAssay AID1159580 (chemical genetic matrix, 2015)
Hit rate of the full screen: of about 5,500 compounds, about 2,000 (36%) were called active. Inconclusive results (about 18%) are left out. No stated cut-off is given here; in the data, active means normalized growth mostly below about 0.91 (no sharp cut-off); inconclusive means no clear call, values can overlap the other calls; inactive means mostly above about 0.92. The list shows a part of the results.

Assay: chemical genetic growth profiling, strain panel (AID 1159580);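 further: tested at 20 µM; growth read once vehicle control cultures reached saturation at 30 °C; 1 = growth at the plate median or of vehicle wells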
Conditions: S. cerevisiae deletion strains, growth OD
[1] = locus YGR078C, strain PAC10, stronger effect = lower value
[2] = locus YNL322C, strain KRE1, stronger effect = lower value
[3] = locus YPL241C, strain CIN2, stronger effect = lower value
[4] = locus YDL101C, strain DUN1, stronger effect = lower value
[5] = locus YHR030C, strain SLT2, stronger effect = lower value

Measured: normalized growth

CCCCS(=N)(=O)CC[C@H](N)C(=O)O (some centres undefined)
inactive: locus YAL040C, strain CLN3, stronger effect = lower value 0.986 | locus YDR363W, strain ESC2, stronger effect = lower value 0.99 | locus YER002W, strain NOP16, stronger effect = lower value 1.01 | [1] 0.995 | locus YNL175C, strain NOP13, stronger effect = lower value 0.984 | locus YNL197C, strain WHI3, stronger effect = lower value 0.991 | locus YNL224C, strain SQS1, stronger effect = lower value 0.983 | [2] 0.994 | locus YOR083W, strain WHI5 (second series), stronger effect = lower value 0.977 | [3] 1

COc1ccc2c(c1)CCc1sc(NC(=O)c3ccco3)nc1-2
active: [5] 0.757 | locus YLR113W, strain HOG1, stronger effect = lower value 0.823
inactive: locus YAR019C, strain CDC15, stronger effect = lower value 0.957 | locus YBL105C, strain PKC1, stronger effect = lower value 0.961 | locus YBR135W, strain CKS1, stronger effect = lower value 0.953 | locus YBR136W, strain MEC1, stronger effect = lower value 0.969 | locus YBR160W, strain CDC28, stronger effect = lower value 0.965 | locus YDL017W, strain CDC7, stronger effect = lower value 0.971 | locus YDL028C, strain MPS1, stronger effect = lower value 0.971 | [4] 0.993 | locus YDL108W, strain KIN28, stronger effect = lower value 0.947 | locus YDL132W, strain cdc53, stronger effect = lower value 0.97 | locus YDL214C, strain PRR2, stronger effect = lower value 0.901 | locus YDR052C, strain DBF4, stronger effect = lower value 0.969 | locus YDR054C, strain cdc34, stronger effect = lower value 0.955 | locus YDR226W, strain ADK1, stronger effect = lower value 0.957 | locus YDR477W, strain SNF1, stronger effect = lower value 0.889 | locus YER123W, strain YCK3, stronger effect = lower value 0.858 | locus YER133W, strain GLC7, stronger effect = lower value 0.872 | locus YFL009W, strain cdc4, stronger effect = lower value 0.963 | locus YFL029C, strain CAK1, stronger effect = lower value 0.959 | locus YFR003C, strain YPI1, stronger effect = lower value 0.964 | locus YFR019W, strain FAB1, stronger effect = lower value 0.996 | locus YFR028C, strain CDC14, stronger effect = lower value 0.95 | locus YGR040W, strain KSS1, stronger effect = lower value 0.872 | locus YGR052W, strain FMP48, stronger effect = lower value 0.94 | locus YGR092W, strain DBF2, stronger effect = lower value 0.803 | locus YHR079C, strain IRE1, stronger effect = lower value 0.952 | locus YHR082C, strain KSP1, stronger effect = lower value 0.918 | locus YHR205W, strain SCH9, stronger effect = lower value 0.921 | locus YIL147C, strain SLN1, stronger effect = lower value 0.957 | locus YJL095W, strain BCK1, stronger effect = lower value 0.895 | locus YJL128C, strain PBS2, stronger effect = lower value 0.934 | locus YJL157C, strain FAR1, stronger effect = lower value 0.889 | locus YJR016C, strain ILV3, stronger effect = lower value 0.961 | locus YJR066W, strain TOR1 (second series), stronger effect = lower value 0.872 | locus YJR066W, strain TOR1, stronger effect = lower value 0.924 | locus YKL048C, strain ELM1, stronger effect = lower value 0.959 | locus YKL067W, strain YNK1, stronger effect = lower value 0.92 | locus YKL101W, strain HSL1, stronger effect = lower value 0.941 | locus YKL193C, strain SDS22, stronger effect = lower value 0.95 | locus YKL203C, strain TOR2, stronger effect = lower value 0.951 | locus YLR133W, strain CKI1, stronger effect = lower value 0.93 | locus YLR403W, strain SFP1, stronger effect = lower value 0.915 | locus YML070W, strain DAK1, stronger effect = lower value 0.88 | locus YMR001C, strain CDC5, stronger effect = lower value 0.946 | locus YMR205C, strain PFK2 (second series), stronger effect = lower value 0.927 | locus YMR277W, strain FCP1, stronger effect = lower value 0.954 | locus YNL006W, strain LST8, stronger effect = lower value 0.967 | locus YNL020C, strain ARK1, stronger effect = lower value 0.928 | locus YNL161W, strain CBK1, stronger effect = lower value 0.96 | locus YNL183C, strain NPR1, stronger effect = lower value 0.938 | locus YNL207W, strain RIO2, stronger effect = lower value 0.96 | locus YNL222W, strain SSU72, stronger effect = lower value 0.957 | locus YNL307C, strain MCK1 (second series), stronger effect = lower value 0.94 | locus YOL078W, strain AVO1, stronger effect = lower value 0.961 | locus YOL136C, strain PFK27, stronger effect = lower value 0.882 | locus YOR061W, strain CKA2, stronger effect = lower value 0.887 | locus YOR119C, strain RIO1, stronger effect = lower value 0.865 | locus YOR231W, strain MKK1, stronger effect = lower value 0.932 | locus YOR329C, strain SCD5, stronger effect = lower value 0.969 | locus YPL031C, strain PHO85, stronger effect = lower value 0.828 | locus YPL153C, strain RAD53, stronger effect = lower value 0.845 | locus YPL204W, strain HRR25, stronger effect = lower value 0.896 | locus YPL209C, strain IPL1, stronger effect = lower value 0.968 | locus YPL256C, strain CLN2, stronger effect = lower value 0.918 | locus YPR025C, strain CCL1, stronger effect = lower value 0.953 | locus YPR106W, strain ISR1, stronger effect = lower value 0.969 | locus YPR111W, strain DBF20, stronger effect = lower value 0.967 | strain NNK1, stronger effect = lower value 0.973 | strain TSCII, stronger effect = lower value 0.959

COc1ccc(C(=O)c2sc(Nc3ccccc3)nc2-c2ccccc2)cc1
inactive: locus YAL013W, strain DEP1, stronger effect = lower value 0.999 | locus YBR229C, strain ROT2, stronger effect = lower value 0.979 | locus YCL061C, strain MRC1, stronger effect = lower value 1 | [4] 1 | locus YDR150W, strain NUM1, stronger effect = lower value 1.01 | locus YEL061C, strain CIN8, stronger effect = lower value 0.96 | [1] 0.994 | [5] 0.907 | locus YHR087W, strain rtc3, stronger effect = lower value 0.958 | locus YJR043C, strain POL32, stronger effect = lower value 0.988 | locus YJR075W, strain HOC1, stronger effect = lower value 0.975 | locus YKL190W, strain CNB1, stronger effect = lower value 0.997 | locus YLR039C, strain RIC1, stronger effect = lower value 0.825 | locus YLR058C, strain SHM2 (second series), stronger effect = lower value 1.02 | locus YLR085C, strain ARP6, stronger effect = lower value 0.853 | locus YLR262C, strain YPT6, stronger effect = lower value 0.993 | locus YML094W, strain GIM5, stronger effect = lower value 0.927 | locus YMR219W, strain ESC1, stronger effect = lower value 0.976 | locus YMR263W, strain SAP30, stronger effect = lower value 0.971 | locus YMR307W, strain GAS1, stronger effect = lower value 0.925 | locus YNL153C, strain GIM3, stronger effect = lower value 1.03 | locus YNL298W, strain CLA4 (second series), stronger effect = lower value 0.953 | [2] 0.989 | locus YNR030W, strain Alg12, stronger effect = lower value 0.913 | locus YOL006C, strain TOP1, stronger effect = lower value 0.893 | locus YPL055C, strain LGE1, stronger effect = lower value 0.916 | [3] 0.898 | locus YPR135W, strain CTF4, stronger effect = lower value 0.857
